Compound activity as filed in PubChem.
FLuc counter = firefly luciferase modulation, counter-screen for miR-21 project | 6.9% of 360,000 active | Potency, µM (top dose mostly 57.5 µM), hits mostly inhibitors | AID 588342 | purified FLuc, Km substrates, luminescence inhibition; also: nearly all actives have a fitted effect of over 55% in size
Target sequence (P08659 whole entry, looked up): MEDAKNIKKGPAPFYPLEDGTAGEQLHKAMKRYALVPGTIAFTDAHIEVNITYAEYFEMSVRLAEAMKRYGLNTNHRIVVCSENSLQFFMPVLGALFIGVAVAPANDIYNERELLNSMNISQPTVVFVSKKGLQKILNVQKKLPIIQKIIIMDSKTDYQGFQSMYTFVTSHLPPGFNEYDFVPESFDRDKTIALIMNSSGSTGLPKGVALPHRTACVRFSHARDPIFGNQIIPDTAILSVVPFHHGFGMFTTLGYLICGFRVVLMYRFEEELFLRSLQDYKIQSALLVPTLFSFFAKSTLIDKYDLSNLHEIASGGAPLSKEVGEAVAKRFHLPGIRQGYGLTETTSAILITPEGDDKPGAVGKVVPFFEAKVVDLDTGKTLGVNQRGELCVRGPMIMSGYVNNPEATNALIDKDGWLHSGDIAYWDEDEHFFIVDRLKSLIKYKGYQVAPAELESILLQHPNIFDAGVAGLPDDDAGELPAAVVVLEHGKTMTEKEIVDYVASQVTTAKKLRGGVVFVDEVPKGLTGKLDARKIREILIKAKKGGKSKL
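Purified P. pyralis luciferase, 10 nM final, with Km-level 10 uM D-luciferin and 10 uM ATP in 50 mM Tris acetate pH 7.5, 10 mM Mg acetate, 0.01% Tween-20, 0.05% BSA; 6-point qHTS titration about 60 µM downward; luminescence read.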
ELG1 genotox = genotoxicity induction in ELG1-luciferase HEK293T cells; HEK293T ELG1-luciferase reporter, luminescence, 16 h; Potency, µM (titrated, usually from 46 µM), most hits filed as activators; 1.3% of 330,000 active; AID 504466; also: nearly all actives have a fitted effect of over 60% in size
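ELG1-luciferase HEK293T cells, 2,000/well; compound pinned in; 16 hr, 37 °C, 5% CO2; ONE-Glo, 30 min RT; luminescence on CCD imager.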
Rab9 prom act = activators of Rab9 promoter; Huh7 Rab9 promoter-luciferase reporter, luminescence, 24 h; Potency, µM (doses to about 9.22 µM), actives largely listed as activators; 2.8% of 320,000 active; AID 485297; also: nearly all actives have a fitted effect of over 60% in size
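Promoter activation is measured as luciferase luminescence in Huh7 cells stably transfected with a Rab9 promoter–luciferase construct, following 24 h compound exposure at 37 °C and 10 min reagent incubation at ambient temperature.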
SMN2 splice up = SMN2 splice variant enhancement. HEK293 SMN2-luciferase splicing reporter, luminescence, 30-36 h. Potency, µM (titrated, usually from 46.1 µM), hits mostly activators. 2.8% of 210,000 active; also: nearly all actives have a fitted effect of over 55% in size
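qHTS luciferase splicing reporter: luminescence rises when SMN2 exon 7 is included in transfected HEK293 cells. Compound exposure lasted 30-36 h at 37C, with 4.5 mM final sodium butyrate as control, followed by a ONE-Glo read.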
NPC1 promoter act = activates the NPC1 promoter. Huh7 NPC1 promoter luciferase reporter, 24 h. 2.4% of 320,000 active. Potency, µM (top dose mostly 9.22 µM), usual class: activators. AID 485313; also: nearly all actives have a fitted effect of over 60% in size
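Luciferase expression driven by the NPC1 promoter was measured in stably transfected Huh7 cells after a 24 h compound incubation, using a luciferase reagent and a luminescence read.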
Luc counter = counter-screen: inhibitors of Kinase-Glo firefly luciferase. Kinase-Glo luciferase, ATP luminescence, 8 min. 0.28% of 200,000 active. Q27757. Potency, µM (doses to about 38.3 µM), most hits filed as inhibitors. AID 1379; also: nearly all actives have a fitted effect of over 60% in size
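Luminescence was the read-out, taken after 8-minute incubation at ambient temperature. Luciferase turned over luciferin with 10 uM ATP in imidazole pH 7.2 buffer containing KCl, MgCl2, Tween 20 and BSA.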
Hits are given with their value; 0 = inactive; ? = inconclusive; - = no result given; [ ] = another dose, or the depositor's remark. Sampled rows, rich in hits. Any-hit rate of the full collection: about 7.3%. Calls follow the shape of the dose curve; as a rule, active = well fitted curve in the direction sought with a large enough effect; inconclusive = small, poorly fitted or top-dose-only effect, or another doubt; inactive = no such curve, though single readings can be large; an effect the other way counts as inactive or inconclusive.

SMILES	FLuc counter	ELG1 genotox	Rab9 prom act	SMN2 splice up	NPC1 promoter act	Luc counter
O=C(NC(=S)Nc1ccc2c(c1)OCCO2)c1ccco1	1.69µM	?	1µM	-	?	-
O=C1c2ccccc2C(=O)N1OCc1cccc(Cl)c1	19µM	0	0	0	0	0
COc1ccc(Cn2cccc(NC(=O)Nc3cccc(OC)c3)c2=O)cc1	21µM	0	0	-	0	-
COC(=O)c1ccc(OC(=O)c2ccccc2F)cc1	13.5µM	0	0	0	0	0
COc1ccc(OC)c(/C=C2\Oc3cc(OCC(=O)N4CCC[C@H]4C(=O)O)ccc3C2=O)c1	?	0	0	-	0	-
O=C(COC(=O)c1ccccc1NC(=O)C1CC1)c1ccc2c(c1)OCCO2	1.7µM	0	?	0	0	0
CCC1CCCCN1C(=O)c1cc2cc(Br)ccc2oc1=O (stereo not drawn)	0	0	0	0	0	0
COc1ccccc1C(=O)OCC(=O)c1ccc(CNC(C)=O)s1	-	0	-	-	-	-
N[C@@H](CSc1nc2ccccn2c1[N+](=O)[O-])C(=O)O	-	-	-	0[9.22 µM]	-	0[7.66 µM]
CNC(=O)COC(=O)c1ccc(OCC(=O)Nc2ccccc2OC)c(OC)c1	0	0	0	0	0	0
COC(=O)c1cc(-c2ccc(OC)c(OC)c2)n[nH]1	0	0	0	0	0	0
Cc1cccc(C)c1NC(=S)NC(=O)CCc1ccccc1	0	0	0	0	0	0
C=CCc1c(C)[nH]c2ccc(C)cc2c1=O	?	?	0	0	0	0
COc1ccc(C(=S)Nc2ccc(C)cc2)cc1	2.39µM	0	2.82µM	17.8µM	2µM	0
Cc1ccc(Cn2c(/C=C/c3ccco3)nc3ccccc32)cc1	11µM	?	?	-	?	0
C=CCN(CC=C)CCCOc1ccccc1C(=O)OC	0	0	0	0	0	0
Cc1cccc2c1[nH]c1nc(N/N=C\c3ccco3)nnc12	0	0	0	0	0	0
Cc1ccc2c(c1)sc[n+]2Cc1ccccc1	5.4µM	?	0	0	0	0
OC(CNc1nc(C(F)(F)F)nc2ccccc12)c1ccccc1 (stereo not drawn)	0	0	0	-	0	-
COCCNC(=O)C(=O)Nc1cccc(Br)c1	0	?	0	0	0	0
Cc1cc(/C=C2/NC(=O)N(c3ccccc3)C2=O)c(C)n1C(C)C	4.78µM	?	1.58µM	10µM	3.16µM	0
O=C(CSc1nnc(-c2ccccc2Cl)o1)N1CCCC1	15µM	?	?	-	?	-
CSC1=N/C(=C\c2ccc(F)cc2)C(=O)S1	0	0	0	0	0	0
Cc1ccc(Sc2nc3c(c(=O)[nH]c(=O)n3C)n2CCc2ccccc2)cc1	0	?	0	0	0	0
Cc1ccc(OCCCCn2c(CO)nc3ccccc32)cc1	0	0	0	0	0	0
SMILES	FLuc counter	ELG1 genotox	Rab9 prom act	SMN2 splice up	NPC1 promoter act	Luc counter
CCOc1ccc(C(=O)Nc2ccc(Cl)cn2)cc1Cl	4.78µM	?	2.51µM	?	2.51µM	0
Oc1csc(Cc2nc(-c3ccc(Br)cc3)cs2)n1	?	?	3.5µM	?	3.2µM	0
COc1ccc(CNC(=O)Cn2ncn3cccc3c2=O)cc1	21µM	?	1.6µM	11µM	?	0
COc1ccccc1/C=C/C=N/NC(=O)c1ccc2nc[nH]c2c1	17µM	0	0	0	0	0
C/C(=N\NC(=O)c1ccoc1C)c1ccccc1	11µM	?	2µM	-	2.5µM	-
COc1cc(/C=C/C(=O)O)cc(S(=O)(=O)NCC2CCCO2)c1OC (stereo not drawn)	0	0	0	-	0	-
Cc1cccc(N=Nc2c(N)n[nH]c2N)c1	?	0	0	-	0	-
O=C(O)/C=C/c1cccc(OCc2ccccc2)c1	13µM	0	0	0	0	0
CCOc1ccc(-c2c(C(=O)N/N=C/c3ccncc3)nnn2-c2nonc2N)cc1	0	0	0	-	0	-
